# Reference: ChEMBL document CHEMBL3988442, “University of Dundee, Small-Polar-MMV Screening Library” (2021)
# In all, about 48,000 compounds went through this assay and about 13,000 (27%) showed an effect of 50% or more. The list shows a part of the results.
# Tested on: Wolbachia pipientis
# Experiment: Anti-Wolbachia Cell-Based Screen
# Assay type: functional
# Design: scale not given: in the data most compounds retested in dose-response had high values
# Conditions: 5 µM
row,SMILES,Percent Effect
1,COCC(=O)N1CCC2(CC1)CCN(Cc1ccccn1)C2=O.O=C(O)C(F)(F)F,-18.96%
2,Cc1cncc(NCC(O)c2ccco2)n1 (centres undefined),11.88%
3,CNc1cncc(C2CCCN(S(C)(=O)=O)C2)n1 (centres undefined),-7.969%
4,CCCn1cnnc1CN(C)C(=O)CCC(=O)Nc1cc(C)ccc1F,-24.09%
5,CS(=O)(=O)CCOCCNc1ccc(C#N)cc1F,-9.887%
6,O=C(C1CCOCC1)N1CC[C@H]2[C@H]1CCN2c1nncs1.O=C(O)C(F)(F)F,9.105%
7,NC(=O)C(NC(=O)COC1CCCCC1)c1ccccc1 (centres undefined),-9.016%
8,CC1(C)CN(Cc2c[nH]c(CC3CCCC3)n2)CC[C@]1(C)O,-6.969%
9,OCC(CO)N1CCC(c2nccnc2Nc2cnccn2)CC1,132.8%
10,COCC(=O)NCCc1ccc(I)s1,-6.07%
11,Cc1cc(-c2cc(F)ccc2C(=O)O)nc(C2CCCN(C)C2)n1 (centres undefined),126.1%
12,N#Cc1ncn(CC(=O)N2CCCC2c2cccs2)n1 (centres undefined),-17.52%
13,Cc1ccc(C(=O)N2CCCCC2CNC(N)=O)cc1F (centres undefined),100.6%
14,CS(=O)(=O)N1C[C@@H]2COC[C@]2(CN2CCOCC2)C1.O=C(O)C(F)(F)F,2.768%
15,Cc1nn(C)c(C)c1CN(C)C(C(=O)O)c1ccc(F)cc1F (centres undefined),99.54%
16,COc1cccc(S(=O)(=O)CCN2CCCN(C(C)=O)CC2)c1,-4.305%
17,c1ccc(-c2nnc(CN3C[C@@H]4CC[C@H](C3)N(CC3CCC3)C4)o2)cc1,0.05664%

row,SMILES,Percent Effect
1,CC(C)NC(=O)N1CCCC(c2nnc(CN3CCOCC3)n2C)C1 (centres undefined),7.81%
2,NC(=O)C1(c2cnccn2)CCCN1Cc1ccc(Cl)c(F)c1 (centres undefined),137%
3,Cc1cc(C)nc(N2CCC(NCCSc3nnnn3C)CC2)n1,-14.51%
4,COCc1cc(CC2(NC3CCCCC3)COC2)no1,18.94%
5,Cc1cc(N2CCN(C(=O)C(C)n3ccnc3C(C)C)CC2)cc(C)n1 (centres undefined),8.833%
6,O=C(O)C(F)(F)F.O=C(O)C(F)(F)F.c1cncc(C2COC3(CCN(CC4CC4)CC3)C2)c1 (centres undefined),1.552%
7,Cc1cc(NC(=O)CN2CCN(c3nccs3)C(C)C2)n(C)n1 (centres undefined),-9.576%
8,Cc1ccc2nc(CNCCCN3CCCC3)cc(O)c2c1,-3.941%
9,COc1cccc(OCC(=O)NS(=O)(=O)c2ccc(Br)s2)c1,93.04%
10,O=C(NCC(F)(F)F)NC1CCCc2c1cnn2CCO (centres undefined),2.681%
11,Cc1cn([C@@H]2CC3(CCNCC3)OC[C@@]2(C)O)c(=O)[nH]c1=O,120.3%
12,CS(=O)(=O)CC(=O)NCC1OCCc2cn(CC3CC3)nc21 (centres undefined),-2.36%
13,CCN1CCC2(CC1)CN(C(=O)c1cccnc1)c1ccc(Cl)cc12.O=C(O)C(F)(F)F.O=C(O)C(F)(F)F,116.9%
14,Fc1ccc2c(c1)C(NCc1nnc3n1CCCCC3)CCCO2 (centres undefined),-5.807%
15,O=C(c1ccccc1)C1CCN(Cc2cc3c(cc2O)CCC3)CC1,-3.001%
16,COc1ccc(S(=O)(=O)N2CCC[C@@H]3CN(C(=O)C4CC4)C[C@@H]32)cc1F,83.03%
17,COCCCNc1c(-c2ccc(C)cc2)c(=O)c1=O,103%
